This is an account of results in the supplement of paper PMC6555819.

The subject of the first assay is RXRa DBDmut IVT, anti-RXR (DBD mutation: RXRa K156A/R161A, NR concentration 90 nM). Kind of assay: PBM binding z-score (relative to random genomic background probes); higher = stronger binding; sequences stand for … in GC…GCGATTGACAGCGTAGAATGAAGG
The gist of the method:
(§1)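 Binding z-scores were set against random background probes. The data came from custom Agilent 4×180K protein-binding microarrays carrying double-stranded probes with 34-nt variable regions, incubated 1 h with ligand-free nuclear receptor dimers. Partner-specific antibodies detected binding, and scanned fluorescence was regression-normalized.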
Consider ACTATTAGTTGAGACGAGGGCAACAGATAGGTTG, for which the PBM binding z-score was 0.472.

CCTACTGGCCCAAAGGTCATTGATTCCAATGCTC displayed a PBM binding z-score of 1.06.

In turn, CCTATTAGTTGACCATAAGGGCAACAGAAGCTCG registered a PBM binding z-score of 0.685.

In turn, GATACAGGGTTAGCTAGAGGCCAGAGTATGGAAA registered a PBM binding z-score of -0.477.

As to CCTTACGGGTCACTCCAGGTTATAGCGTCGGAGT, the PBM binding z-score was 1.41.

Take CCTTACGGGTCACTAACAGGTTATAGCATTTGGA: the PBM binding z-score amounted to 2.03.

For TCTAGTAGATCAAGCAGGTTAAGAAAGCCTGAGT, the PBM binding z-score amounted to 0.554.

GCGACTGGGGCATCAGGAGGTTACCATAACTTAA: the PBM binding z-score was 0.162.

Regarding CCGACTGTGGCAAAGGTTACCATACTCAGTACGA, the PBM binding z-score turned out to be 0.804.

Sequence CGTCCAAGGTCAAGGTCAGTGCAAGAGACTCGAA registered a PBM binding z-score of 3.52.

CCTACTGGGCCAAAGGTTATTGATTCCAATGCTC gave a PBM binding z-score of 0.31.

The sequence ATCTCTAGGTAATACTCAGTTCAGTGAAGAACGC showed a PBM binding z-score of 0.98.

On to CCTACTGGGCCAAGGGTCATTGATTCCAATGCTC, for which the PBM binding z-score is -0.197.

ATAAGTAGGTTAAGGGTCATTCAGGTTGGTTCGC displayed a PBM binding z-score of 2.28.

Turning to GGAACGAGGGCATTCGACTTGATAGCATGGCGAT, the PBM binding z-score amounted to 3.17.

The sequence GGAACGAAGGCAAAGTTGATAGCATCTGTCGACG showed a PBM binding z-score of -0.157.

CGACCTAGGTCAAGGACAGTGAATCTCCGCACGC gave a PBM binding z-score of 1.82.

Consider CCGACTGGGGCATAGGTTACCATACTCAGTACGA, for which the PBM binding z-score is -0.223.

With TCATATAGGTATATGCTAGGTGAAAGTCCGATCT, the PBM binding z-score is 1.6.

The sequence TCTTGTAGATCAAAGTTTAAGAAAGCCGAAGCCT came in with a PBM binding z-score of 1.22.

For the sequence CCTATTAGTTGACCAGAAGGGCAACCGAAGCTCG, the PBM binding z-score was 0.633.

Sequence TCGAGTAGGTTAGGGGCATTAAGAATGGCGTCGA displayed a PBM binding z-score of 0.304.

TCTATTAGTTGAAGGGCAACCAACGAGTCCGTTT displayed a PBM binding z-score of 1.46.

TAGCCTAGGTCATATCGGGCCAGTATACGCTATA showed a PBM binding z-score of 1.17.

For TTACCAAGGTGAAGGACGTTGATCCCTCTGTAGA, the PBM binding z-score is -0.216.

AGTCAAAGTTTAGGACGAGGTAACGTAAAGCACG gave a PBM binding z-score of 0.5.

For CGTCCAAGGTCAAAGGGCAGTGAAGAGATGACGG, the PBM binding z-score is 3.46.

Sequence CCTACTGGGACAAAGGTCATTGATTCCAATGCTC showed a PBM binding z-score of 1.83.

With CAAACTGGGTCACGAAAGGTCAAAGTCGAATGAC, the PBM binding z-score stood at 2.44.

CGTCCAAGGTTAATGCTAGGTCAGTGAAAGCATT: the PBM binding z-score was 1.27.

The sequence ACTAGTTGGTCAGTTGAGGTCACACACAATTCGG came in with a PBM binding z-score of 1.51.

With CAAACTAGGACAAGGTCAAAGTCGGTTTGTGCCA, the PBM binding z-score was 2.27.

Consider ACTTTCGGGTCAACGAGGTTATAGCACGCGTATA, for which the PBM binding z-score was found to be 3.12.

For ACAGACAGGGGATGAAGGTAACTCAGGCTATCAT, the PBM binding z-score stood at 0.422.

In turn, AGAATGAGGTTATACGAAGATCAGGGAAGAAAGT displayed a PBM binding z-score of 1.38.

As to GCTAGCAGGCCATTTGGGTCACTCAATGACGGGC, the PBM binding z-score was 0.0537.

In the case of TCATATAGATAAATGCTAGGTGAAAGTCCGATCT, the PBM binding z-score was determined as 1.66.

The sequence TAGCCTAGGTCATTGGGCCTGTATAGTACGCATC came in with a PBM binding z-score of 1.59.

As for AATGCAGGGTCATCGTAGGCCAGAGTACGCACAG, the PBM binding z-score was found to be 3.37.

For CCTTACGGGTCACTGACAGGTTGTAGCATTTGGA, the PBM binding z-score turned out to be 2.01.

The next assay relates to RXRa homodimer (NR concentration 180 nM). Described as above. An outline of the steps: as §1
The sequence ACTATTAGTTGAGACGAGGGCAACAGATAGGTTG yielded a PBM binding z-score of 0.663.

In the case of CCTACTGGCCCAAAGGTCATTGATTCCAATGCTC, the PBM binding z-score was 5.05.

Regarding CCTATTAGTTGACCATAAGGGCAACAGAAGCTCG, the PBM binding z-score came out at 0.825.

GATACAGGGTTAGCTAGAGGCCAGAGTATGGAAA came in with a PBM binding z-score of 0.857.

In the case of CCTTACGGGTCACTCCAGGTTATAGCGTCGGAGT, the PBM binding z-score was 4.06.

Sequence CCTTACGGGTCACTAACAGGTTATAGCATTTGGA showed a PBM binding z-score of 4.25.

In the case of TCTAGTAGATCAAGCAGGTTAAGAAAGCCTGAGT, the PBM binding z-score was found to be 0.16.

In turn, GCGACTGGGGCATCAGGAGGTTACCATAACTTAA showed a PBM binding z-score of 0.852.

On to CCGACTGTGGCAAAGGTTACCATACTCAGTACGA, for which the PBM binding z-score stood at 2.6.

CGTCCAAGGTCAAGGTCAGTGCAAGAGACTCGAA showed a PBM binding z-score of 6.56.

For the sequence CCTACTGGGCCAAAGGTTATTGATTCCAATGCTC, the PBM binding z-score came out at 2.12.

Sequence ATCTCTAGGTAATACTCAGTTCAGTGAAGAACGC showed a PBM binding z-score of 0.582.

Regarding CCTACTGGGCCAAGGGTCATTGATTCCAATGCTC, the PBM binding z-score was 3.75.

With ATAAGTAGGTTAAGGGTCATTCAGGTTGGTTCGC, the PBM binding z-score stood at 6.11.

GGAACGAGGGCATTCGACTTGATAGCATGGCGAT returned a PBM binding z-score of 0.731.

GGAACGAAGGCAAAGTTGATAGCATCTGTCGACG registered a PBM binding z-score of -0.084.

CGACCTAGGTCAAGGACAGTGAATCTCCGCACGC came in with a PBM binding z-score of 3.41.

Take CCGACTGGGGCATAGGTTACCATACTCAGTACGA: the PBM binding z-score was determined as 1.03.

With TCATATAGGTATATGCTAGGTGAAAGTCCGATCT, the PBM binding z-score is 0.588.

For the sequence TCTTGTAGATCAAAGTTTAAGAAAGCCGAAGCCT, the PBM binding z-score is 0.561.

For CCTATTAGTTGACCAGAAGGGCAACCGAAGCTCG, the PBM binding z-score is 0.786.

TCGAGTAGGTTAGGGGCATTAAGAATGGCGTCGA: the PBM binding z-score stood at 0.639.

In turn, TCTATTAGTTGAAGGGCAACCAACGAGTCCGTTT returned a PBM binding z-score of 0.529.

As for TAGCCTAGGTCATATCGGGCCAGTATACGCTATA, the PBM binding z-score is 2.49.

With TTACCAAGGTGAAGGACGTTGATCCCTCTGTAGA, the PBM binding z-score is 0.672.

AGTCAAAGTTTAGGACGAGGTAACGTAAAGCACG yielded a PBM binding z-score of 0.477.

On to CGTCCAAGGTCAAAGGGCAGTGAAGAGATGACGG, for which the PBM binding z-score was 7.24.

The sequence CCTACTGGGACAAAGGTCATTGATTCCAATGCTC gave a PBM binding z-score of 5.76.

Turning to CAAACTGGGTCACGAAAGGTCAAAGTCGAATGAC, the PBM binding z-score came to 8.52.

CGTCCAAGGTTAATGCTAGGTCAGTGAAAGCATT returned a PBM binding z-score of 1.78.

ACTAGTTGGTCAGTTGAGGTCACACACAATTCGG yielded a PBM binding z-score of 4.05.

CAAACTAGGACAAGGTCAAAGTCGGTTTGTGCCA: the PBM binding z-score amounted to 4.36.

ACTTTCGGGTCAACGAGGTTATAGCACGCGTATA: the PBM binding z-score came to 6.2.

ACAGACAGGGGATGAAGGTAACTCAGGCTATCAT yielded a PBM binding z-score of 0.188.

The sequence AGAATGAGGTTATACGAAGATCAGGGAAGAAAGT gave a PBM binding z-score of 2.09.

As for GCTAGCAGGCCATTTGGGTCACTCAATGACGGGC, the PBM binding z-score was determined as 0.821.

Regarding TCATATAGATAAATGCTAGGTGAAAGTCCGATCT, the PBM binding z-score is 0.786.

Regarding TAGCCTAGGTCATTGGGCCTGTATAGTACGCATC, the PBM binding z-score is 3.33.

Sequence AATGCAGGGTCATCGTAGGCCAGAGTACGCACAG came in with a PBM binding z-score of 6.16.

For CCTTACGGGTCACTGACAGGTTGTAGCATTTGGA, the PBM binding z-score came to 4.67.
